# Data reported in PubChem BioAssay AID652048 (National Center for Advancing Translational Sciences (NCATS), 2013).
# The whole screen tested about 410,000 compounds, of which about 2,400 (0.59%) were called active. Rule as the data show it: active = max activation above about 30%; inactive = the rest. For the sample, actives were picked, then their nearest neighbours and some compounds at random.
# Molecular target: D(3) dopamine receptor (Homo sapiens) (UniProt P35462)
# Experiment: qHTS of D3 Dopamine Receptor Agonist: qHTS; also: 0% is about no effect
# Details: D3R DiscoveRx beta-arrestin cells, luminescence, 90 min; stronger effect = higher value
# Source text: D3 DARs represent a very important target for the treatment of several neuropsychiatric disorders. Indeed, one of the most promising therapeutic applications for the D3 DAR is in the area of addiction and related disorders. […] These findings have been observed with a number of addictive substances including cocaine, amphetamine, nicotine, and alcohol. […] Antagonism of the D3 DAR may also be therapeutic in the treatment of schizophrenia or psychosis. […] Since the D3 DAR is expressed in areas of the CNS associated with the control of mood and emotion, it has been hypothesized that selective antagonism of the D3 DAR may be effective in treating psychosis without inducing the motor side effects typically seen with D2 DAR antagonists.
# This part of the project aims to discover novel agonist.
# NIH Chemical Genomics Center [NCGC]
# NIH Molecular Libraries Probe Centers Network [MLPCN]
# Assay Submitter (PI): David Sibley, NINDS
# Freshly passaged cells are plated in 1536 well white, solid bottom plates at a density of 1500 cells/well in 3microl of complete media. After an overnight incubation at 37 degrees C in 5% CO2, cells are loaded with 23nl of test compound from the compound library (as well as dopamine controls) using a 1536 pintool and incubated at 37 degrees C for 90 minutes. Two microliters of DiscoveRx reagent is then added to all cells, and they are incubated for an additional 30 - 60 minutes at room temperature. Following incubation, luminescence is measured on a ViewLux CCD-based luminometer reader using a 20 sec exposure time.
# D(3) dopamine receptor (Homo sapiens), sequence (P35462 whole entry, looked up): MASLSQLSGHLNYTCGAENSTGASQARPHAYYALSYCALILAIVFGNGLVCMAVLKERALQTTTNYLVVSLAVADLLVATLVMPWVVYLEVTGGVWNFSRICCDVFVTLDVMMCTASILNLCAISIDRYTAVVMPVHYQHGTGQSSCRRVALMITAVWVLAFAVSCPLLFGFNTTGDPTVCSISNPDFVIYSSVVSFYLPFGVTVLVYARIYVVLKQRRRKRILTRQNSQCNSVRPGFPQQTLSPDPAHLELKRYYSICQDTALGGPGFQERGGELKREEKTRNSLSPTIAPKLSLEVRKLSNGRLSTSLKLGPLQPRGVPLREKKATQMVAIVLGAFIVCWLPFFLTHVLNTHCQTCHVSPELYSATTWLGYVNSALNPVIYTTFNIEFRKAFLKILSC
row,SMILES,max activation
1,NC(=O)c1ccsc1NC(=O)COC(=O)Cc1n[nH]c(=O)c2ccccc12,-0.194% (inactive)
2,O=C1OC(/C=C/c2ccccc2)=NC/1=C/c1ccco1,30.1% (active)
3,Cc1ccc(-c2nnc(CN3CCN(C)CC3)o2)cc1,-9.28% (inactive)
4,Cc1ccc(OCCSc2nc(-c3cccs3)nc3cc(=O)[nH]n23)cc1Cl,6.63% (inactive)
5,O=C(NC1CCCCC1)c1ccc2c(c1)N(Cc1ccc(Cl)cc1)C(=O)c1ccccc1S2=O (stereo not drawn),3.22% (inactive)
6,CC(C)CCNC(=O)c1[nH]c(C(F)(F)F)nc1-c1ccccc1,83.5% (active)
7,COc1ccc(NC(=O)CCN2CCN(CCO)CC2)cc1,4.05% (inactive)
8,CCCCNc1c(-c2ccc(OC)c(Sc3ccc(OC)cc3)c2)nc2ccc(Cl)cn12,44.7% (active)
9,CN[C@@H]1[C@H](O[C@H]2[C@H](O[C@H]3[C@H](O)[C@@H](O)[C@H](N=C(N)N)[C@@H](O)[C@@H]3N=C(N)N)O[C@@H](C)[C@]2(O)CO)O[C@@H](CO)[C@H](O)[C@H]1O,4.88% (inactive)
10,COc1cccc(N2CCN(C(=O)CCCCCn3c(=O)[nH]c4ccccc4c3=O)CC2)c1,-3.38% (inactive)
11,COc1cccc(CNC(=O)C2CCC(CNS(=O)(=O)c3cccs3)CC2)c1 (stereo not drawn),2.62% (inactive)
12,CCc1ccccc1N1C(=O)CN(S(=O)(=O)CC)CC1(C)C(=O)NC1CCCCC1 (stereo not drawn),-18.4% (inactive)
13,CCCN(CCC)CCNC(=O)Cn1cnc2sc(C)c(S(=O)(=O)N3CCC(C)CC3)c2c1=O,-7.98% (inactive)
14,Cc1cccc(C)c1NC(=O)NC1=CCCN1C,0.916% (inactive)
15,CCCCCCCCCCCCCCCCO,11.6% (inactive)
16,CCOC(=O)c1[nH]cnc1C(=O)Nc1ccccc1C,4.49% (inactive)
17,COc1ccc(-c2cn3c(n2)sc2cc(C(=O)Nc4ccc(F)cc4)ccc23)cc1,13.3% (inactive)
18,COc1cc(/C=C2\Oc3ccc(C#Cc4ccc(O)cc4)cc3C2=O)cc(OC)c1,15.9% (inactive)
19,CCN(CC)S(=O)(=O)c1ccc2c(c1)N(CC(=O)NCC(C)c1ccccc1)C(=O)CO2 (stereo not drawn),-18.9% (inactive)
20,Cc1ccc(OCCSc2nc(C)c(Cc3ccccc3)c(=O)[nH]2)cc1,4.35% (inactive)
21,O=C1CC(c2nnc(Cc3ccc(Cl)cc3)o2)CN1c1ccccc1 (stereo not drawn),10.5% (inactive)
22,Cc1c(OC(C)C(=O)N[C@@H](Cc2ccccc2)C(=O)O)ccc2c3c(c(=O)oc12)CCCC3 (stereo partly drawn),37.1% (active)
23,O=C(CSc1ncc(S(=O)(=O)c2ccc(Br)cc2)c(=O)[nH]1)Nc1ccc2c(c1)OCCO2,0.197% (inactive)
